Data from ChEMBL document CHEMBL3988442, “University of Dundee, Small-Polar-MMV Screening Library” (2021).
Screen size: about 48,000 compounds; about 13,000 (27%) showed an effect of 50% or more. This is one part of the list.

These molecules were tested on Wolbachia pipientis (assay: Anti-Wolbachia Cell-Based Screen). Settings: 5 µM.
Format: functional
Set-up: scale not given: in the data most compounds retested in dose-response had high values

| Structure (SMILES) | Percent Effect [%] |
| --- | --- |
| Cc1cccc(CN2C(=O)CC[C@@H]3[C@H]2CCN3Cc2ccc(F)cc2)n1.O=C(O)C(F)(F)F.O=C(O)C(F)(F)F | -9.661 |
| Cc1ccc(Oc2ncccc2C(=O)N(C)CC2OCCO2)c(C)c1 | 132.9 |
| CCc1nccn1C1CCCN(C(=O)c2ccc3c(c2)nnn3C)C1 (centres undefined) | 93.39 |
| CCC(=O)N1CCC(c2ncncc2C)CC1 | 105.8 |
| O=C1CCCN1Cc1nnc2n1CCN(Cc1ccco1)C2 | 88.52 |
| O=C(NCc1nc(C2CC2)no1)N1CCOC(c2ccccc2)C1 (centres undefined) | -16.91 |
| CS(=O)(=O)N1CCC(c2nccn2Cc2ccccn2)CC1 | 3.46 |
| CN(C)C(=O)C1CN(Cc2ccc(C#N)cc2F)c2ccccc2O1 (centres undefined) | -1.206 |
| COCC1c2c(cnn2CC2CC2)CCN1Cc1ccc(C)o1.O=C(O)C(F)(F)F.O=C(O)C(F)(F)F (centres undefined) | 107.5 |
| Cc1ccoc1C(=O)N1CC(C(=O)NCC2CC2)C2(CCOCC2)C1 (centres undefined) | -3.998 |
| O=C(CN1CCCC1)N1CCCC1c1nc(O)cc(-c2ccccn2)n1 (centres undefined) | 91.97 |
| Cc1cc(C)c2c(c1)C(NC(=O)CSCc1ccncc1)CCO2 (centres undefined) | 0.01106 |
| Cc1noc(C)c1-c1cncc(C2CCCN2Cc2ccncc2)n1 (centres undefined) | -4.931 |
| O=C(NC1CC2(CCN(CCO)CC2)c2ccccc21)c1ccno1.O=C(O)C(F)(F)F (centres undefined) | -3.484 |
| O=C(NC(C1CC1)C1CC1)c1cccc[n+]1[O-] | 1.029 |
| COCCN(Cc1sccc1C)C(=O)C1CCN(C(C)C)CC1 | 1.745 |
| Cc1ncc(-c2ccnc(N[C@@H](C)CO)n2)c(C2CCCCC2)n1 | 99.14 |
| CC1(C)CC(N(Cc2ccncc2)Cc2cccnc2)CC(C)(C)N1.O=C(O)CC(O)(CC(=O)O)C(=O)O | 106.8 |
| COc1ccc(CNC(=O)NCc2nc(C)c(C)s2)cn1 | -2.055 |
| Cc1ncsc1CCN(C)C(=O)CN1CC2(CCNCC2)OC1=O | -5.863 |
| CC(=O)NCC(=O)N1Cc2cc(-c3cc[nH]n3)ccc2C1c1cnco1 (centres undefined) | -23.15 |
| CC(C)CNC(=O)Nc1ccc(CN2CCOC2=O)cc1 | -13.36 |
| Cc1nc(-c2cnn(C)c2)nc2c1CN(C(=O)c1cccnc1)CC2 | -2.218 |

| Structure (SMILES) | Percent Effect [%] |
| --- | --- |
| Cc1cncc(C2CCCN(C(=O)c3cnco3)C2)n1 (centres undefined) | 133.2 |
| CNC(=O)CS(=O)(=O)Cc1cc(Cl)c2c(c1)OCCCO2 | 7.566 |
| CCc1cnc(N2CCc3cc(C(=O)NC)c(N(C)C)nc3CC2)nc1.O=C(O)C(F)(F)F | 91.47 |
| CC(Oc1ccc(OCc2ncc(C(C)C)o2)cc1)C(N)=O (centres undefined) | 3.924 |
| COc1ccc2cc(C3CN(C(=O)CN4CCCC4)CCO3)ccc2c1 (centres undefined) | 0.8606 |
| N#Cc1cccc(S(=O)(=O)Nc2c(F)cccc2N2CCCC2)c1 | -6.503 |
| FC(F)(F)C1CN(Cc2cccc(OCc3ccccn3)c2)CCO1 (centres undefined) | 94.94 |
| CCn1cnnc1CCNC(=O)c1ccc(F)c(Br)c1 | -6.891 |
| COC(=O)c1cccc(S(=O)(=O)N2CSCC2C(=O)N(C)C2CC2)c1 (centres undefined) | -20.06 |
| O=C(c1ccc(-n2ccnn2)cc1)N(CC1CC1)c1cccnc1 | -13.01 |
| Cc1ccc(N2CCC3(CCN(C(N)=O)CC3)CC2)nn1 | 5.421 |
| CNS(=O)(=O)c1ccc(CN(C)Cc2nc3ccc(F)cc3[nH]2)cc1 | 112.9 |
| CC(=O)c1c(F)cccc1N1CCC(CS(N)(=O)=O)CC1 | -2.597 |
| Cc1ccsc1C(=O)NCCCn1nc2ccccn2c1=O | -12.31 |
| CC(C(N)=O)N(C)CCCc1cc(-c2ccccc2)no1 (centres undefined) | -1.184 |
| Cn1cc(C(=O)CC2CCCN2C(=O)c2n[nH]c3ccccc23)cn1 (centres undefined) | -3.127 |
| CC(NC(=O)Nc1cccnc1N1CCCC1)c1nncn1C (centres undefined) | -5.724 |
| CCN1CCC(NC(=O)Cn2cc(C)c3ccccc32)CC1 | -38.76 |
| COc1ccccc1C(=O)NC[C@H]1COCc2nc3c(C)cccc3n21 | -7.945 |
| COc1cc(F)c(C(C)NC(=O)c2cccnc2C)cc1OC (centres undefined) | -13.32 |
| Cc1ncc(C(=O)NCCNc2ncccn2)s1 | 110.1 |
| O=C(CNc1nc(C2CC2)ns1)N1CCc2sccc2C1 | -3.427 |
| CC(Cc1cnccn1)NC(=O)c1cccc(CC2CCNCC2)c1 (centres undefined) | -6.406 |

| Structure (SMILES) | Percent Effect [%] |
| --- | --- |
| Cc1ccc(OCC(=O)NCc2sccc2C)nc1 | -2.294 |
| Cc1ccc(CN2C[C@@H]3COC[C@@H](NS(C)(=O)=O)[C@@H]3C2)o1.O=C(O)C(F)(F)F | -14.86 |
| CC1N(CC2CC2)C(=O)COC12CCN(C(=O)c1cnccn1)CC2 (centres undefined) | -1.759 |
| CN(C)CCN(C)C(=O)NC1CCC(Oc2ccccc2C#N)CC1 (centres undefined) | -10.57 |
| Cc1nc(CN2CCCC(N(C)Cc3nc(C)c(C)o3)C2)no1 (centres undefined) | -3.907 |
| O=C(NCCCn1cccn1)N1CCCC1c1ccncc1 (centres undefined) | 20.68 |
| COCC1CC2(CCN(C(=O)c3cncc(C)c3)CC2)CO1.O=C(O)C(F)(F)F (centres undefined) | 8.897 |
| Cc1cc(NC(=O)Cn2cnc(-c3cccs3)cc2=O)sn1 | 24.65 |
| COc1cccc(CN2CCC(c3nnc(-c4cnc(C)cn4)o3)C2)c1 (centres undefined) | 84.16 |
| Cc1ccc2c(c1)OC(C)(C)CC2NC(=O)C1CCN(S(C)(=O)=O)CC1 (centres undefined) | -7.671 |
| CC(C)n1ccnc1C1CCCN(c2ccncc2F)C1 (centres undefined) | 20.23 |
| OCC(O)CSCc1ccc(F)cc1Cl (centres undefined) | -2.217 |
| CCN(Cc1nc2c(cnn2C)c(=O)[nH]1)Cc1ccccc1Cl | 128.5 |
| Cc1ccc(-n2nc3n(c2=O)CCN(C(=O)c2ccc(Cl)cc2)C3)cc1 | 122 |
| Cc1nc(NC(=O)c2nn(-c3ccc(F)cc3C)cc2O)n[nH]1 | 158.1 |
| CCCn1ccnc1CN1CCC(Oc2ccc(Cl)cc2)(C(=O)O)CC1 | -1.396 |
| CCc1nnc2n1CC(CNc1cnc3ccccc3n1)CC2 (centres undefined) | -8.213 |
| CN(C)c1cc(CNC(=O)c2ccc(F)cc2F)ccn1 | 0.296 |
| CCOc1ncccc1C(=O)N(C)Cc1ncc(C)c(OC)c1C | -9.581 |
| Cc1cccc(S(=O)(=O)N2C[C@H]3C[C@H](C(=O)NC4CCC4)[C@@H](C2)O3)c1 | -10.53 |
| CNC(=O)c1nc2c(s1)CCN(C(=O)c1cccnc1)CC2.O=C(O)C(F)(F)F | -13.23 |
| O=C(c1ccc(Cl)cn1)N1CCC(COCc2ccccc2)C1 (centres undefined) | 7.677 |
| CN(C)C(CNC(=O)NCc1cc[nH]n1)c1ccco1 (centres undefined) | -4.793 |
